Each structure is given as a SMILES string. The whole screen tested about 48,000 compounds, of which about 13,000 (27%) showed an effect of 50% or more. Some of the results follow.

The assay deals with Wolbachia pipientis. The assay can be described thus: Anti-Wolbachia Cell-Based Screen. In kind it is functional. Also on record: scale not given: in the data most compounds retested in dose-response had high values. The settings on record: 5 µM.
Take `Cc1ncc2c(n1)CN(Cc1cccc3c1OCCO3)CC2`: the “Percent Effect” value is on record as -20.45%.

As to `CCc1nc(CN2CCCN(C(=O)C3CCOCC3)CC2)cs1`, the “Percent Effect” value amounted to -0.509%.

As to `COc1ccc(CNC(=O)NC(C)Cn2cccn2)cc1O` (stereo unspecified), the “Percent Effect” value was found to be 8.397%.

`COC(=O)C(C)(C)NC(=O)C1CC(=O)N(CC2CC2)C1` (stereo unspecified): the “Percent Effect” value is 110.1%.

Take `CC(C)c1nc(C(=O)N2C[C@H](C(C)C)[C@@H](N)C2)cs1`: the “Percent Effect” value is on record as -1.889%.

Consider `CC(C)CNC(=O)CN1C=Nc2ccccc2S1(=O)=O`, for which the “Percent Effect” value is reported as -1.925%.

With `O=C(NC1CC1)C1CCCN1c1ncnc2ccsc12` (stereo unspecified), the “Percent Effect” value is given as -11.59%.

As for `CN(Cc1ccncn1)C(=O)C1(Oc2ccc(Cl)cc2)CCNCC1`, the “Percent Effect” value is given as -1.2%.

As for `CC(=O)N1C[C@H](NC(=O)c2csc(C(C)C)c2)[C@@H](C(C)C)C1`, the “Percent Effect” value is listed as -7.601%.

Regarding `Cc1ncsc1C(=O)N1CCN(Cc2cscn2)CC1`, the “Percent Effect” value is 129.9%.

Consider `O=S(=O)(Nc1cnn(C2CCOCC2)c1)c1ccc2c(c1)CCO2`, for which the “Percent Effect” value is reported as -1.173%.

On to `CC(C)c1noc(CCCC(=O)N2CCC(Cc3cccnc3)CC2)n1`, for which the “Percent Effect” value is listed as -13.45%.

Take `O=C(O)C(F)(F)F.O=C([C@H]1C[C@H]2OCC[C@H]2N(C(=O)c2ccccn2)C1)N1CCCCO1`: the “Percent Effect” value was -2.538%.

Consider `O=C(c1ccccc1N1CCOCC1)N1CCCC1Cn1cccn1` (stereo unspecified), for which the “Percent Effect” value amounted to -6.576%.

Consider `CN(Cc1cn2c(n1)CN(CC1CCOC1)CC2)Cc1ccco1.O=C(O)C(F)(F)F.O=C(O)C(F)(F)F` (stereo unspecified), for which the “Percent Effect” value was 11.13%.

In the case of `CN(Cc1ccco1)C1CCC12CCN(C(=O)c1ccncc1)CC2` (stereo unspecified), the “Percent Effect” value is listed as -36.28%.

With `CCN(C)C1CCCc2nc(C)sc21` (stereo unspecified), the “Percent Effect” value worked out at -11.76%.

Turning to `COc1ccccc1CC(=O)N1CCC(NCc2cccnc2)CC1`, the “Percent Effect” value is -3.091%.

As to `CN1CC(=O)N(C2CCCNC2)Cc2c(NC3CCC3)ncnc21` (stereo unspecified), the “Percent Effect” value came to 103.9%.

As to `O=C(C1CCOCC1)N1C[C@H]2CCC[C@@]2(COc2cccnc2)C1.O=C(O)C(F)(F)F`, the “Percent Effect” value is on record as 89.34%.

With `Cn1cc(NC(=O)N2CCC(c3ccccc3)CC2)ccc1=O`, the “Percent Effect” value was determined as -11.38%.

As to `Cc1cc(N(C)CCN(C)C2CCCC2)n2nc(C)cc2n1`, the “Percent Effect” value was found to be 9.952%.

For `CC(=O)Nc1cc(Br)cnc1OCC(F)(F)F`, the “Percent Effect” value is recorded as -6.07%.

`O=C(c1cnc(Nc2ccccc2)nc1)N1CCC(O)(CO)CC1`: the “Percent Effect” value came to -9.694%.

Consider `CN1CCN(C(=O)[C@H]2CC[C@@H]3[C@@H](CCN3Cc3nccs3)O2)CC1`, for which the “Percent Effect” value stood at 100.9%.

On to `Cc1cnc(-c2nc(O)c3c(n2)CN(C(=O)C2CCOC2)CC3)cn1` (stereo unspecified), for which the “Percent Effect” value was determined as 177.2%.

Consider `Cc1cc(CN2CCN(C(=O)Nc3cccnc3)CC2)on1`, for which the “Percent Effect” value is reported as -15.13%.

Regarding `CCS(=O)(=O)N1CC(c2nc(-c3ccncc3)no2)C1`, the “Percent Effect” value is recorded as -18.6%.

For `CC(C)c1nnc2n1CC(CNc1cnc3ccccc3n1)CC2` (stereo unspecified), the “Percent Effect” value was -3.73%.

Consider `CC(C)C(=O)NCC(=O)N(C)C1CCCN(C2Cc3ccccc3C2)C1` (stereo unspecified), for which the “Percent Effect” value is -0.79%.

Regarding `Cc1cc(F)ccc1OC1(C(=O)O)CCN(Cc2cccnc2N)CC1`, the “Percent Effect” value is -8.297%.

Turning to `OCC(O)CSCc1cn(-c2ccc(Cl)cc2)nn1` (stereo unspecified), the “Percent Effect” value stood at -1.714%.

On to `COc1ccc2c(c1)OC1(CCN(Cc3cccc(C)c3)CC1)CC2=O`, for which the “Percent Effect” value is on record as 101.2%.

Turning to `Cc1ccn(CCC(=O)N2CCCC(Cc3cccnc3)C2)n1` (stereo unspecified), the “Percent Effect” value is 122.4%.

Turning to `Cc1nc2c(c(N3CCN(Cc4ccco4)CC3)n1)CCNCC2`, the “Percent Effect” value was 3.397%.

As for `CCN1CCC(CNCc2c[nH]nc2C(C)(C)C)C1.Cl` (stereo unspecified), the “Percent Effect” value is recorded as 95.83%.

On to `COC(=O)c1sccc1S(=O)(=O)N1CCc2c(ncnc2N(C)C)C1`, for which the “Percent Effect” value turned out to be -35.5%.

For the molecule `c1ncn(CC2CN(Cc3csc(C4CCCC4)n3)CCO2)n1` (stereo unspecified), the “Percent Effect” value was -2.779%.

With `CCOC(=O)[C@@H]1[C@@H](O)C(=O)N(C)C12CCN(C(=O)c1ccco1)CC2`, the “Percent Effect” value is recorded as 104.5%.

Turning to `COc1cccc(OCC2CCCN(C(=O)c3ncc(F)cc3F)C2)c1` (stereo unspecified), the “Percent Effect” value is -61.26%.

Take `CCc1noc(C2CCN(C(=O)CCn3nc(C)cc3C)CC2)n1`: the “Percent Effect” value is on record as 2.839%.

Regarding `CCOCC1CN(C(=O)c2cccnc2)Cc2cnn(C)c21` (stereo unspecified), the “Percent Effect” value worked out at 105%.

`Cc1cnc(NC(=O)c2ccc(-n3ncc(C#N)c3N)cc2)s1`: the “Percent Effect” value amounted to -16.88%.

For `O=C(NCCn1ccnc1)N1CCN(Cc2ccsc2)CC1`, the “Percent Effect” value is 102.5%.

Regarding `COc1c(C2CCCN2C(=O)c2ccc(Cl)o2)c(C)nn1C` (stereo unspecified), the “Percent Effect” value is given as 6.578%.

As to `Cc1cccc(C2(NC(=O)CCCn3cncn3)CCCC2)c1`, the “Percent Effect” value worked out at -10.46%.

In the case of `Cn1ccc2c(-c3ccc(NC4CC4)nn3)ccnc21`, the “Percent Effect” value is reported as -7.533%.

Regarding `CC(C)NC(=O)N(C)C(c1cccc(F)c1)c1ccccn1` (stereo unspecified), the “Percent Effect” value is listed as 108.7%.

For `CCCc1nnc(N[C@H](C)c2ccc(OC)cc2)o1`, the “Percent Effect” value worked out at -12.73%.

In the case of `CCOC(C)c1nc(COc2nc(C)no2)cs1` (stereo unspecified), the “Percent Effect” value was -4.126%.

With `CCN1CC2(CC1=O)CN(C(=O)N(C)C)CCN(S(C)(=O)=O)C2` (stereo unspecified), the “Percent Effect” value amounted to -16.32%.

For `C[C@@H]1CN(c2ccc(Cl)cn2)C[C@@]1(O)C1CC1`, the “Percent Effect” value turned out to be 109.5%.

In the case of `CCOC(=O)Cc1csc(NC(=O)c2ccc(=O)[nH]n2)n1`, the “Percent Effect” value stood at 95.75%.

`Cc1cc(O)nc(C2CCCN(Cc3ccncc3)C2)n1` (stereo unspecified): the “Percent Effect” value is listed as -8.016%.

`CO[C@H]1CCN(Cc2ccoc2)C[C@@H]1Cc1ccccc1.O=C(O)C(F)(F)F`: the “Percent Effect” value turned out to be 68.19%.

As to `CCc1ccc(C(C)NC(=O)CCc2nc(-c3nnc[nH]3)no2)cc1` (stereo unspecified), the “Percent Effect” value is 0.9549%.

As to `Cc1nn(C)c(N2CCOCC2)c1CNCC1CCCN1C` (stereo unspecified), the “Percent Effect” value was -4.188%.

Regarding `CC(C)CC(NC(=O)C1=CCCC1)C(=O)N1CCC(CO)CC1` (stereo unspecified), the “Percent Effect” value was 0.4021%.

Consider `CC(=O)N1N=C(c2cccs2)OC1C(=O)Nc1ccc(C(C)C)cc1` (stereo unspecified), for which the “Percent Effect” value is 90.69%.

For `CC1CCc2nc(O)c(C(=O)NCCc3cccs3)cc2C1` (stereo unspecified), the “Percent Effect” value was -7.543%.

With `CN(C)C(=O)COC[C@]12COC[C@H]1CN(Cc1ccccc1)C2.O=C(O)C(F)(F)F`, the “Percent Effect” value amounted to 108.4%.

With `CSCCC(O)C(=O)N1CCCN(Cc2cccnc2)CC1` (stereo unspecified), the “Percent Effect” value was -2.174%.

Consider `O=C(c1ccc(C2CCCN2)s1)N1CC=CC1` (stereo unspecified), for which the “Percent Effect” value is 0.32%.

As for `CN1CC(C(=O)N2CCN(c3cccc(Cl)c3)C(=O)C2)NC1=O` (stereo unspecified), the “Percent Effect” value is on record as 98.1%.

In the case of `CN(C)S(=O)(=O)N1C[C@@H]2CC[C@H](C1)N(Cc1cccc(C#N)c1)C2`, the “Percent Effect” value was -14.1%.

Take `C[C@@H]1CN(C(=O)CCCN2CCOCC2)CC[C@@]1(O)C1CCC1`: the “Percent Effect” value is -2.629%.

As to `Cc1noc(C)c1CS(=O)(=O)CC(=O)N1c2ccccc2CC1C` (stereo unspecified), the “Percent Effect” value was found to be 25.49%.

Regarding `CC1c2ncc(COCC3CCOCC3)n2CCN1Cc1cccnc1.O=C(O)C(F)(F)F.O=C(O)C(F)(F)F` (stereo unspecified), the “Percent Effect” value was -7.39%.

In the case of `O=C(c1ccc(O)c(Cl)c1)N1C[C@@H](CN2CCCCCC2)[C@@H](CO)C1`, the “Percent Effect” value was determined as -0.5835%.

In the case of `Cn1cc(C(=O)NCC2CCN(C(=O)NCC(F)(F)F)CC2)cn1`, the “Percent Effect” value is -3.622%.

In the case of `Cc1ccc(C(=O)NCCCS(=O)(=O)c2ccccc2)c(=O)[nH]1`, the “Percent Effect” value was 14.19%.

As for `CN(C)c1ncnc2c1CCN(S(=O)(=O)c1cccc3nsnc13)C2`, the “Percent Effect” value is on record as 10.74%.

Turning to `O=C(c1cccs1)N1CCC(O)(CN2CCc3ccccc3C2)C1` (stereo unspecified), the “Percent Effect” value is listed as -8.795%.

Consider `O=C(CCC1CCCO1)NCCN1CCCCC1` (stereo unspecified), for which the “Percent Effect” value is recorded as -10.6%.

Turning to `c1ccc(CCn2cc(-c3nc(CN4CCOCC4)no3)nn2)cc1`, the “Percent Effect” value is 7.795%.

Regarding `CN(C)C(=O)N1CCn2cc(CNC(=O)CC3CC3)nc2C1`, the “Percent Effect” value came out at -12.44%.

The values are drawn from ChEMBL document CHEMBL3988442, “University of Dundee, Small-Polar-MMV Screening Library” (2021).
